Screen size: about 59,000 compounds; about 6,500 (11%) were called active. Inconclusive results (about 15%) are left out. No stated cut-off is given here; in the data, active means max dye-equivalent concentration above about 10 nM; inconclusive means mostly about 1.1 nM to 9.6 nM; inactive means weaker than that. The entries come from a sample that favours actives as a whole.
assay: qHTS Assay for Spectroscopic Profiling in A350 Spectral Region; conditions: Compound autofluorescence, 340/450 nm, Alexa 350 dye-equivalents; stronger effect = higher value

Max dye-equivalent concentration, active:
COc1ccc(OCc2cccc(C(=O)N3CCCC3)c2)cc1 18 nM
CCN1C(=O)/C(=C2\SC(N3CCCCC3)=NC2=O)c2ccccc21 17 nM
Nc1ccc(-c2nnc(-c3ccc(-c4ccccc4)cc3)o2)cc1 300 nM
Cc1cccn2c(=O)c3cc(C#N)c(=NC(=O)c4cccnc4)n(CC4CCCO4)c3nc12 (stereo not drawn) 4000 nM
Cc1nc2ccc(NC(=O)N3CCC(c4ccccc4)C3)cc2nc1C (stereo not drawn) 410 nM
CCOC(=O)CCc1c(C)c(C#N)c2[nH]c3ccccc3n2c1=O 5400 nM
Cc1cccn2c(=O)c3cc(C(=O)NCc4ccccn4)n(C)c3nc12 170 nM
CCNC(=O)c1c(O)c2cccc3c2n(c1=O)CC3 22 nM
COc1cccc(-c2cc3nc4c(c(N5CCC6(CC5)OCCO6)n3n2)CCCC4)c1 130 nM
CCCN1C2=C(C(=O)CCC2)C(c2ccc(O)c(Br)c2)C2=C1CCCC2=O 81 nM
COC(=O)c1ccc(C2C3=C(Nc4nnnn42)c2ccccc2OC3)cc1 (stereo not drawn) 74 nM
Cc1c(S(=O)(=O)O)ccc(N=Nc2c(O)c(C(=O)O)cc3ccccc23)c1Cl 12 nM
O=c1c(-c2ccc(F)cc2)nc2cnc(N3CCOCC3)nc2n1-c1ccccc1 29 nM
COc1cc(C2C(C#N)=C(C)NC3=C2C(=O)CC(C)(C)C3)ccc1O (stereo not drawn) 17 nM
CCOC(=O)c1ccc(COC(=O)c2cc(=O)[nH]c3ccccc23)o1 40 nM

Max dye-equivalent concentration, inactive:
CCC(c1nnnn1Cc1ccco1)N(CCc1ccccc1)Cc1cc2ccc(OC)cc2[nH]c1=O (stereo not drawn)
COC(=O)c1ccc(NC(=O)C(C)N2C(=O)c3ccccc3C2=O)cc1 (stereo not drawn)
CCNS(=O)(=O)c1ccc(NC(=O)Nc2cccc(OC)c2)cc1
Cc1cccc(N2CCN(C(=O)C3CCN(S(=O)(=O)c4cnc[nH]4)CC3)CC2)c1C
COCCCNC(=O)c1ccc2c(c1)ncn2-c1ccccc1OC
O=c1c2[nH]c3ccc(Cl)cc3c2ncn1Cc1ccccn1
CCOC(=O)Cn1c(SC)nc2sc3c(c2c1=O)CC(C)(C)OC3
Clc1ccccc1-c1cc(NCCN2CCOCC2)ncn1
Cc1ccc(C(=O)O)cc1S(=O)(=O)NCC1CCCO1 (stereo not drawn)
C=CCNC(=O)CCCC(=O)NCC=C
CCN1CCN(c2ncnc3c2oc2nc(C)c4c(c23)CC(C)(C)OC4)CC1
Fc1ccc2nc(N3CCCCC3)sc2c1
CC(C)c1ccc(N2CC(C(=O)Nc3nccs3)CC2=O)cc1 (stereo not drawn)
COc1cccc(C2/C(=C(/O)c3ccncc3)C(=O)C(=O)N2CCCN(C)C)c1 (stereo not drawn)
CC(=O)N1CCC2(CCCN(c3ncccn3)C2)CC1
COc1ccc2oc(=O)c(C(=O)N3CCCc4ccccc43)cc2c1
COc1ccc(Oc2ncc3nc(-c4ccc(F)cc4)c(=O)n(C)c3n2)cc1
O=C(c1ccco1)N1CCC[C@@]2(CCN(Cc3nccs3)C2)C1
CC(=O)Nc1ccc(NS(=O)(=O)c2cc(C)sc2C)cc1
CCC(Oc1ccccc1)C(=O)NCc1cccnc1 (stereo not drawn)
CCOc1cc(C)c(Cl)cc1S(=O)(=O)n1nnc2ccccc21
Cc1ccc(N2CCN(c3ccc(C)cc3)C2c2ccccn2)cc1
CC(=O)c1ccc(N2C(=NC(=O)C(C)C)SC3CS(=O)(=O)CC32)cc1 (stereo not drawn)
C=CCn1c(C2CC(=O)N(c3ccc(C)cc3)C2)nc2ccccc21 (stereo not drawn)
COCCn1nnnc1C(c1ccccc1Cl)N1CCN(c2ccccc2OC)CC1 (stereo not drawn)
C=CCN(c1ccc(C(N)=O)cc1)S(C)(=O)=O
COc1ccc(Oc2ncc3nc(C)c(=O)n(-c4ccccc4)c3n2)cc1
COc1cccc(-c2nc(Nc3ccncc3)c3ccccc3n2)c1
Cc1cc(N2CCCC2=O)cc(C)c1S(N)(=O)=O
CC(=O)Nc1cccc(NC(=O)c2c(-c3ccccc3)noc2C)c1
CCCc1cc(=O)[nH]c(SCc2ccc(C#N)cc2)n1
Cc1ccc(-n2c(SCC(=O)Nc3ccc4c(c3)OCO4)nnc2-c2ccoc2C)cc1
COc1ccc2[nH]cc(CCNc3cc(-c4ccccc4CN(C)C)ncn3)c2c1
N#Cc1ccc(CSc2nnc(-c3ccccn3)n2-c2ccc(Cl)cc2)cc1
CCOC(=O)C1=C(CNC2CCCCC2)NC(=O)NC1c1cc(C)ccc1C (stereo not drawn)
CCOc1ccc(N=NS(=O)(=O)O)cc1
COc1cc2[nH]c(=S)n(CCN3CCCCC3C)c(=O)c2cc1OC (stereo not drawn)
COc1ccc(C(=O)NC(=O)CSc2nnc(-c3ccco3)n2-c2ccccc2)cc1

Source: PubChem BioAssay AID590 (National Center for Advancing Translational Sciences (NCATS), 2007)
